PubChem BioAssay (NCATS)
“And” between values parts separate entries of the source, which are not always exact repeats. Identical values can stand only once. Results filed as inconclusive are left out. A structure can be active in one record and inactive in another. The source made the active and inactive calls. Unless noted, the call rests on the fitted dose curve.

Assays:
[1] = Primary qHTS for inhibitors of MERS-S pseudo-typed particle cell entry (AID 1479149); conditions: MERS-S pseudotyped particle entry, luciferase; series mostly up to 57.1 µM; further: nearly all actives have a fitted effect of over 60% in size; further: potency means the concentration at half of the fitted maximal effect
[2] = Primary qHTS for Vero E6 cytotoxicity: counterscreen for inhibitors of SARS-S pseudo-typed particle cell entry (AID 1479150); conditions: cell viability; series mostly up to 57.1 µM
[3] = Primary qHTS for inhibitors of La Crosse Virus (LACV) - induced cell death in SH-SY5Y cells (AID 1508616; active means well fitted curve in the direction sought with a large enough effect; an effect the other way counts as inactive or inconclusive;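 further: top concentration of the series differs between compounds; higher means more rescue of cells from virus-induced death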); conditions: SH-SY5Y LACV cytopathicity rescue, ATP luminescence, 6 d; series mostly up to 4.29 µM
How it was run: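 Protection against LACV-induced cell death is scored in SH-SY5Y cells exposed to compounds and virus (0.01 MOI) for 6 days. Data normalized to virus-infected DMSO wells and virus-free DMSO wells.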

[4] = Primary qHTS for small molecule stabilizers of the endoplasmic reticulum resident proteome: Secreted ER Calcium Modulated Protein (SERCaMP) assay (AID 1508630; active means well fitted curve in the direction sought with a large enough effect; an effect the other way counts as inactive or inconclusive); conditions: SH-SY5Y GLuc-SERCaMP (Gaussia luciferase released on ER calcium loss) secretion, thapsigargin, luminescence; series mostly up to 38.4 µM
How it was run: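 GLuc-SERCaMP-expressing SH-SY5Y cells, pretreated 16 h with compound, are challenged with thapsigargin to empty ER calcium stores; after 4 h, coelenterazine is added directly to the medium and luminescence is imaged.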

[5] = A High-Content qHTS Against Drug Library for the Identification of Small Molecules that Inhibit DYT1 Early Onset Primary Dystonia-Associated Cell Pathology (AID 1645839); conditions: HEK293 Flp-In EGFP-delE TorsinA, punctate imaging, 48 h; series mostly up to 46.1 µM; further: potency means the concentration at half of the fitted maximal effect
How it was run: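 In this high-content image screen, delE TorsinA mislocalization in inducible Flp-In 293 cells is scored as %pathology, with cell count serving as the counterscreen. Compound exposure lasts 48 h under tetracycline induction in reduced-serum medium.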

[6] = biological target: Cytochrome P450 2D6 (Homo sapiens) (UniProt P10635); assay: Cytochrome P450 family 2 subfamily D member 6 (CYP2D6) small molecule antagonists: luciferase biochemical (cell-free) qHTS assay (AID 1645840; active means well fitted curve in the direction sought with a large enough effect in the repeat runs; an effect the other way counts as inactive or inconclusive; further: nearly all actives have a fitted effect of over 55% in size; further: potency means the concentration at half of the fitted maximal effect); conditions: P450-Glo CYP2D6 enzyme, luciferin luminescence, 1 h; series mostly up to 57.4 µM
Cytochrome P450 2D6 (Homo sapiens), sequence (P10635 whole entry, looked up): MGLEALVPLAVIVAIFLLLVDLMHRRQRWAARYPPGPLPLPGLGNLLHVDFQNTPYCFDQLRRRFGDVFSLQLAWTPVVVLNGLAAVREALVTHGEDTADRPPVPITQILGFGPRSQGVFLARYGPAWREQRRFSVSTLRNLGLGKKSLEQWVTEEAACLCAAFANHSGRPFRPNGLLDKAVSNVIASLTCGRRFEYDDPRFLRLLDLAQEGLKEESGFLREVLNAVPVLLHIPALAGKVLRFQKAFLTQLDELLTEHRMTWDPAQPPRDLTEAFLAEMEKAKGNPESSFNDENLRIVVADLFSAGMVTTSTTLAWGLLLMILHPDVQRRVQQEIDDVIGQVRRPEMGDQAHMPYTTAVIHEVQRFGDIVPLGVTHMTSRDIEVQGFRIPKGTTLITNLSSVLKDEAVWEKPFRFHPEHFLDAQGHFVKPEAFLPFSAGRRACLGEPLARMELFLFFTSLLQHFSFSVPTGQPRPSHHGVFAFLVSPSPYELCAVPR
How it was run: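 P450-Glo luminescent screen: recombinant CYP2D6 enzyme–proluciferin substrate mix preincubated with compound 10 min at room temperature, then NADPH regeneration added for 1 h at room temperature. Detection reagent added for 20 min; luciferin light read as relative luminescence units.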

[7] = biological target: Cytochrome P450 2C9 (Homo sapiens) (UniProt P11712); assay: Cytochrome P450 family 2 subfamily C member 9 (CYP2C9) small molecule antagonists: luciferase biochemical (cell-free) qHTS assay (AID 1645842; active means well fitted curve in the direction sought with a large enough effect in the repeat runs; an effect the other way counts as inactive or inconclusive; further: nearly all actives have a fitted effect of over 55% in size; further: potency means the concentration at half of the fitted maximal effect); conditions: P450-Glo CYP2C9 enzyme assay, luciferin luminescence; series mostly up to 57.4 µM
Cytochrome P450 2C9 (Homo sapiens), sequence (P11712 whole entry, looked up): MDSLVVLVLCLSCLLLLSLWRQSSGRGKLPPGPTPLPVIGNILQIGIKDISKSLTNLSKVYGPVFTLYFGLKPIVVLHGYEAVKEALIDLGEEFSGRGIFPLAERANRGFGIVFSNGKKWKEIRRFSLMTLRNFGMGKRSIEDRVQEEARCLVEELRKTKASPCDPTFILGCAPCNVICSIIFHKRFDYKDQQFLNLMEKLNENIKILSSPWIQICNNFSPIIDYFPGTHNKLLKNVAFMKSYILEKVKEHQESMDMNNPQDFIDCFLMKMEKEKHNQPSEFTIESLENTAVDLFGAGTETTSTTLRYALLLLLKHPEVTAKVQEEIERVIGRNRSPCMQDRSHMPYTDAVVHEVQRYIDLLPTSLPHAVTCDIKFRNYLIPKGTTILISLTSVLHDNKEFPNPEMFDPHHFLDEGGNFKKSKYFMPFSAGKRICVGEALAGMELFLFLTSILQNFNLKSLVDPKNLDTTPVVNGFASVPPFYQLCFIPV
How it was run: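 Luminescence, after 20 min with luciferin detection reagent, reflected CYP2C9 turnover during a 1 h NADPH-driven reaction at 37C. Enzyme-substrate mix contained 0.4% bovine serum albumin and was preincubated with compound 10 min at room temperature.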

[8] = Cytotoxicity counterscreen for inhibitors of SARS-CoV-2 cell entry (AID 1645845); conditions: cell viability (SARS-CoV-2 entry assay cells); series mostly up to 57.1 µM; further: nearly all actives have a fitted effect of over 50% in size; further: potency means the concentration at half of the fitted maximal effect
How it was run: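 48 h compound treatment (after 1 h preincubation), HEK293-ACE2 cells, 37 C/5% CO2; ATP luminescence endpoint; normalized to cell wells and media blanks.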

[9] = Primary qHTS to identify inhibitors of SARS-CoV-2 cell entry (AID 1645846); conditions: SARS-CoV-2 pseudovirus cell entry assay, luminescence; activity change, negative = inhibition: at 57.1 µM (top of the series) unless noted; series mostly up to 57.1 µM; further: nearly all actives have a fitted effect of over 45% in size; further: potency means the concentration at half of the fitted maximal effect
How it was run: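 Inhibition of spike-mediated entry was scored in human ACE2-transfected Expi293F cells. Particles were MLV-pseudotyped with Wuhan-Hu-1 S carrying a 19-aa C-terminal deletion; signal was luciferase after two days, scaled between spike PP and fusion-protein-free PP.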

[10] = biological target: Calcium and integrin-binding protein 1 (Homo sapiens) (UniProt Q99828); assay: Primary qHTS for Identification of Calcium Integrin Binding Protein 1 (CIB1) Competitor (AID 1508620; active means well fitted curve in the direction sought with a large enough effect; an effect the other way counts as inactive or inconclusive;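 further: GST tagged CIB1 binding a fluorescein labelled alphaIIb integrin peptide tracer; top concentration of the series differs between compounds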); conditions: CIB1-GST / FITC-alphaIIb peptide fluorescence polarization; series mostly up to 114 µM
Calcium and integrin-binding protein 1 (Homo sapiens), sequence (Q99828 whole entry, looked up): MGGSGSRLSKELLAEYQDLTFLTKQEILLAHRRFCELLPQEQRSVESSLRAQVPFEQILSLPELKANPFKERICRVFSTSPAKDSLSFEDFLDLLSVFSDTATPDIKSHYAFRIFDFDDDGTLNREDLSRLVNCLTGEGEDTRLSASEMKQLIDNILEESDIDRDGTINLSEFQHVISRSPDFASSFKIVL
How it was run: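 CIB1-GST (1 uM final) and compound incubated 15 min at room temperature before adding FITC-alphaIIb peptide tracer (100 nM final). Competition for binding read by fluorescence polarization (ex 480, em 540) after another 15 min at room temperature.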

[11] = Confirmatory qHTS to identify inhibitors of SARS-CoV-2 cell entry (AID 1645844); conditions: SARS-CoV-2 pseudotyped particle cell entry, luciferase; series mostly up to 57.2 µM; further: nearly all actives have a fitted effect of over 45% in size; further: potency means the concentration at half of the fitted maximal effect
How it was run: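 Luminescence from a luciferase reporter, read 48 hr after pseudotyped-particle addition, gives entry signal, normalised to spike-bearing PP wells and bald PP lacking fusion protein wells. Cells are Expi293F stably expressing human ACE2, compound-pretreated 1 hr.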

[12] = VSVG counterscreen qHTS to identify inhibitors of SARS-CoV-2 cell entry (AID 1645847); conditions: VSV-G pseudotyped particle entry, luciferase; series mostly up to 57.2 µM; further: nearly all actives have a fitted effect of over 65% in size; further: potency means the concentration at half of the fitted maximal effect
How it was run: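 Luminescence from a luciferase reporter, normalised to bald particle and VSV-G pseudotyped particle wells, is the read-out. Cells are HEK293 expressing human ACE2, exposed to compound 1 h before a 48 h particle infection at 37 °C.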

[13] = Cell Viability qHTS for small molecule stabilizers of the endoplasmic reticulum resident proteome (AID 1508629; active means well fitted curve in the direction sought with a large enough effect; an effect the other way counts as inactive or inconclusive;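 further: potency means the concentration at half of the fitted maximal effect; compound exposure about 46 h in total before the viability read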); conditions: cell viability counter-screen, 100 nM thapsigargin for final 4 h
[14] = biological target: Cytochrome P450 3A4 (Homo sapiens) (UniProt P08684); assay: Cytochrome P450 family 3 subfamily A member 4 (CYP3A4) small molecule antagonists: luciferase qHTS assay (AID 1645841; active means well fitted curve in the direction sought with a large enough effect in the repeat runs; an effect the other way counts as inactive or inconclusive; further: nearly all actives have a fitted effect of over 45% in size); conditions: P450-Glo CYP3A4 enzyme assay, luciferin luminescence; series mostly up to 57.4 µM
Cytochrome P450 3A4 (Homo sapiens), sequence (P08684 whole entry, looked up): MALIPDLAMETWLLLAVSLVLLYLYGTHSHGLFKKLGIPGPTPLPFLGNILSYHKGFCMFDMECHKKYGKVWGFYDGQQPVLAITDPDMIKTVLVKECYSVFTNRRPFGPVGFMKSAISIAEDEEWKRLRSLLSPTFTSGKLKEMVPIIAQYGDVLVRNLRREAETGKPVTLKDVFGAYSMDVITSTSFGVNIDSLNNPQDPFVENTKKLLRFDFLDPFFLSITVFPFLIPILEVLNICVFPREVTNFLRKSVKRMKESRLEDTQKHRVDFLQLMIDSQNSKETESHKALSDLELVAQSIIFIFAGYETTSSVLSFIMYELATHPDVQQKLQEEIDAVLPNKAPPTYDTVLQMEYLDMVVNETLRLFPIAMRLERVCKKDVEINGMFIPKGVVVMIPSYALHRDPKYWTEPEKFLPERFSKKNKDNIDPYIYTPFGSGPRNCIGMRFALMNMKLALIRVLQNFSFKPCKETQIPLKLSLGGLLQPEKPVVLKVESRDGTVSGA
How it was run: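 Luminescent CYP3A4 activity readout: compounds plus enzyme-substrate mix 10 min at room temperature, reaction started with NADPH regenerating system for 1 h, stopped with detection reagent, read after 20 min. Ketoconazole served as control.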

C#CCN(C)[C@H](C)Cc1ccccc1
-14%: activity change, negative = inhibition [9]
active: Potency [6] 13.8 µM
inactive: Potency [1] | Potency [2] | Potency [3] | outcome [4] | Potency [5] | Potency [7] | Potency [8] | Potency [9]

C=C1CC[C@@]2(O)[C@H]3Cc4ccc(O)c5c4[C@@]2(CCN3CC2CC2)[C@H]1O5
active: Potency [6] 2.75 µM
inactive: Potency [1] | Potency [2] | Potency [3] | Potency [10] | Potency [5] | Potency [7] | Potency [9]

c1ccc2c(c1)Nc1ccccc1S2
inactive: Potency [1] | Potency [2] | Potency [3] | outcome [4] | Potency [5] | Potency [6] | Potency [7] | Potency [8] | Potency [9]

C[C@H]1O[C@H](O[C@H]2[C@H](O)[C@@H](O)[C@@H](O[C@H]3[C@H](O)[C@@H](O)[C@H](O)O[C@@H]3CO)O[C@@H]2CO)[C@H](O)[C@@H](O)[C@@H]1N[C@H]1C=C(CO)[C@@H](O)[C@H](O)[C@H]1O
inactive: Potency [1] | Potency [2] | Potency [8]

COC(c1ccccc1)(c1ccccc1)[C@H](Oc1nc(C)cc(C)n1)C(=O)O
-34.8%: activity change, negative = inhibition [9]
inactive: Potency [1] | Potency [2] | Potency [11] | Potency [8] | Potency [9] | Potency [12]

CCCC1CCCCN1 (stereo not drawn)
inactive: Potency [1] | Potency [2] | Potency [3] | Potency [5] | Potency [7] | Potency [9]

CC[C@@H](CO)NC(=O)[C@@H]1C=C2c3cccc4[nH]cc(c34)C[C@H]2N(C)C1
inactive: Potency [1] | Potency [2] | Potency [3] | outcome [4] | Potency [5] | Potency [7] | Potency [8]
-4.87%: activity change, negative = inhibition [9]

CO[C@H]1C=CO[C@@]2(C)Oc3c(C)c(O)c4c(O)c(c(/C=N/N5CCN(C)CC5)c(O)c4c3C2=O)NC(=O)/C(C)=C\C=C[C@H](C)[C@H](O)[C@@H](C)[C@@H](O)[C@@H](C)[C@H](OC(C)=O)[C@@H]1C
inactive: Potency [1] | Potency [2] | Potency [8]

C=C1C[C@@H]2[C@H](CC[C@]3(C)C(=O)CC[C@@H]23)[C@@]2(C)C=CC(=O)C=C12
inactive: Potency [1] | Potency [2] | Potency [3] | Potency [6] | Potency [8]

O=P1(NCCCl)OCCCN1CCCl (stereo not drawn)
-11%: activity change, negative = inhibition [9]
inactive: Potency [1] | Potency [2] | Potency [3] | outcome [4] | Potency [5] | Potency [8] | Potency [9]

CC(C)NCC(O)c1ccccc1Cl (stereo not drawn)
inactive: Potency [1] | Potency [2] | Potency [3] | Potency [10] | Potency [5] | Potency [7] | Potency [8] | Potency [9]
active: Potency [6] 11 µM

O=C1CCc2ccc(OCCCCN3CCN(c4cccc(Cl)c4Cl)CC3)cc2N1
active: Potency [1] 11.2 µM | Potency [11] 19.2 µM | Potency [12] 13.6 µM
inactive: Potency [2]

CS(=O)(=O)OCCCCOS(C)(=O)=O
inactive: Potency [1] | Potency [2] | Potency [8]

Cn1cc(C2=C(c3cn(C4CCN(Cc5ccccn5)CC4)c4ccccc34)C(=O)NC2=O)c2ccccc21
active: Potency [7] 3.09 µM
inactive: Potency [1] | Potency [2] | Potency [10] | outcome [4] | Potency [6] | Potency [8]

CC(=O)Nc1cc([As](=O)(O)O)ccc1O
inactive: Potency [1] | Potency [2] | Potency [3] | Potency [10] | Potency [5] | Potency [6] | Potency [7] | Potency [8]
-7.63%: activity change, negative = inhibition [9]

Clc1ccc(COC(Cn2ccnc2)c2ccc(Cl)cc2Cl)cc1 (stereo not drawn)
active: Potency [1] 25.1 µM | Potency [6] 0.219 µM | Potency [11] 9.61 µM | Potency [12] 12.1 µM
inactive: Potency [2] | Potency [3]

COc1ccc(C(CN(C)C)C2(O)CCCCC2)cc1 (stereo not drawn)
inactive: Potency [1] | Potency [2] | Potency [3] | outcome [4] | Potency [5] | Potency [7] | Potency [8] | Potency [9]

CC(C)(C)C(=O)OCOP(=O)(COCCn1cnc2c(N)ncnc21)OCOC(=O)C(C)(C)C
active: Potency [11] 0.0086 µM | Potency [12] 0.0152 µM
-90.1%: activity change, negative = inhibition [9]
inactive: Potency [1] | Potency [2] | Potency [8]

Cc1nc2n(c(=O)c1CCN1CCC(c3noc4cc(F)ccc34)CC1)CCC[C@H]2O
inactive: Potency [1] | Potency [2] | Potency [8]

CCc1c2c(nc3ccc(OC(=O)N4CCC(N5CCCCC5)CC4)cc13)-c1cc3c(c(=O)n1C2)COC(=O)[C@]3(O)CC
active: Potency [1] 10 µM | Potency [11] 0.136 µM | Potency [9] 0.891 µM | Potency [12] 0.171 µM
inactive: Potency [2] | Potency [8]
-95.5%: activity change, negative = inhibition [9]

Cc1ccc(S(=O)(=O)NC(=O)NN2CC3CCCC3C2)cc1 (stereo not drawn)
inactive: Potency [1] | Potency [2] | Potency [8]

Oc1cccc2cccnc12
31.6 µM (active) and inactive: Potency [5]
-23.4%: activity change, negative = inhibition [9]
inactive: Potency [2] | Potency [3] | outcome [4] | Potency [6] | outcome [14] | Potency [8]
inactive and 3.55 µM (active): Potency [1]
active: Potency [13] 20 µM

CC(=O)O[C@@]12CO[C@@H]1C[C@H](O)[C@@]1(C)C(=O)[C@H](O)C3=C(C)[C@@H](OC(=O)[C@H](O)[C@@H](NC(=O)OC(C)(C)C)c4ccccc4)C[C@@](O)([C@@H](OC(=O)c4ccccc4)[C@H]21)C3(C)C
inactive: Potency [1] | Potency [2]
active: Potency [8] 8.91 µM

Cc1cccc(Nc2ccccc2C(=O)O)c1C
inactive: Potency [1] | Potency [2] | Potency [8] | Potency [9]

CN1C(CCl)Nc2cc(Cl)c(S(N)(=O)=O)cc2S1(=O)=O (stereo not drawn)
inactive: Potency [1] | Potency [2] | Potency [8] | Potency [9]
